Data as given in PubChem BioAssay (NCI).
This is part of a sample that, as a whole, favours compounds with a hit. Of some 83,000 tested, about 20% had one in any assay.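 Note: values are percent growth. 100 is the growth of untreated cells, values between 100 and 0 indicate rising inhibition; between -100 and 0 indicates cell death.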 A number with no mark means an inactive call. Calls of active or inactive are those of the source. Rule for the calls: active = growth percent below 10; inactive = the rest.

Tests used:
Assay in all cases: NCI-60 one-dose screen, 48 h (100 = growth as untreated, 0 = no growth, -100 = all killed)
Details in all cases: 10 µM unless noted
NCI-H23 lung = tested on: NCI-H23 lung
NCI-H226 lung = tested on: NCI-H226 lung
NCI-H322M lung = tested on: NCI-H322M lung
HOP-62 NSCLC = tested on: HOP-62 NSCLC
NCI-H460 lung = tested on: NCI-H460 lung
A549/ATCC NSCLC = tested on: A549/ATCC NSCLC
786-0 renal = tested on: 786-0 renal
COLO 205 colon = tested on: COLO 205 colon

| SMILES | growth (NCI-H23 lung) | growth (NCI-H226 lung) | growth (NCI-H322M lung) | growth (HOP-62 NSCLC) | growth (NCI-H460 lung) | growth (A549/ATCC NSCLC) | growth (786-0 renal) | growth (COLO 205 colon) |
| --- | --- | --- | --- | --- | --- | --- | --- | --- |
| Clc1ccc(I)c2ccccc12 | 106% | 103% | 95.3% | 103% | 112% | 108% | 93.4% | 110% |
| C/C=C/C/C=C/[C@H](C)C[C@H](O)[C@@H]1C[C@@H]2O[C@H]2/C=C/[C@@H]2OC(C)(C)O[C@H]2/C=C/C[C@H](C)CC(=O)O1 | 36.3% | 30.5% | 55.5% | 41.6% | 17.4% | 24.7% | 53.5% | 61.1% |
| C=CCNCCC#N | 113% | 92.9% | 115% | 105% | 111% | 99.2% | 102% | 116% |
| O=C1C(Cl)=C(SC2=NCCN2)C(=O)c2ccccc21 | 2.92% (active) | 91.7% | 99.5% | 98.8% | 70% | 95.2% | 99.2% | 111% |
| COc1cc([C@@H]2c3cc4c(cc3[C@H](O)[C@H]3COC[C@@H]23)OCO4)cc(OC)c1OC | 91.8% | 88.8% | 104% | 65.4% | 94.4% | 98.8% | 78.5% | 96.7% |
| COC(=O)c1cc(O)c2cc3c(cc2c1-c1cc(OC)c(OC)c(OC)c1)OCO3 | 49.9% | 50.6% | 59.9% | 28% | 14.7% | 45.1% | 29.6% | 5.08% (active) |
| O=C1Nc2c(c(=O)n(-c3ccccc3)c3ccccc23)C(c2ccc(Cl)cc2)N1 (centres undefined) | 90.4% | 99.2% | 95.5% | 84.2% | 47.7% | 76.2% | 60.8% | 107% |
| Nc1nc(-c2cccc(Br)c2)cc(-c2cc3ccccc3oc2=O)n1 | 96.1% | 91.5% | 115% | 90.9% | 103% | 97.2% | 105% | 113% |
| CC(=O)Nc1nc(C)c(C(=O)NNS(=O)(=O)c2ccccc2)s1 | 109% | 112% | 99.4% | -98.9% (active) | 110% | 103% | 92.6% | 119% |
| CCCCCCC(=O)C(C)C | 107% | 92.3% | 96.5% | 93.8% | 113% | 97.5% | 94.5% | 112% |
| N#Cc1ccc(OCc2nc(N)nc(N)c2-c2ccc(Cl)c(Cl)c2)cc1 | 36.3% | 45.8% | 40.6% | 9.96% (active) | 14.1% | 7.74% (active) | 25.8% | 45.5% |
| C=C(C)C(C(=O)OCC)(C(=O)OCC)C(C)C | 114% | 109% | 111% | 108% | 106% | 96.5% | 103% | 117% |
| CCOC(=O)c1csc(-c2ccc(COC(=O)c3ccccc3)o2)n1 | 108% | 104% | 93.2% | 99.5% | 109% | 99.7% | 102% | 114% |
| COc1cc2cn3c4ccc(O)cc4[nH]c(=O)c3c2cc1OC | -6.02% (active) | 8.14% (active) | 1.3% (active) | 4.45% (active) | -55.7% (active) | 10.6% | 1.09% (active) | -19.5% (active) |
| O=C1C=C(OCC=C(C(F)(F)F)C(F)(F)F)c2ccccc2C1=O | 19.1% | 14.7% | 90.5% | 66.6% | 59% | 82.9% | -19.8% (active) | 52.7% |
| COc1ccc2cn3c4ccc(O)cc4[nH]c(=O)c3c2c1 | 25.3% | 54.7% | 41% | 25.8% | -48.7% (active) | 19.3% | 24.1% | -7.26% (active) |
| CCOC1=C(Cl)C(=O)C(OCC)=C(Cl)C1=O | 107% | 103% | 94.7% | 97.6% | 109% | 108% | 97.9% | 104% |
| CC1CCCCC[N+]12CCCC2 (centres undefined) | 111% | 93.6% | 96.4% | 103% | 113% | 103% | 96.8% | 108% |
| BrCCCOc1ccc(Oc2ccc(OCCCBr)cc2)cc1 | 109% | 99.6% | 123% | 108% | 105% | 94.7% | 88.9% | 134% |
| N#Cc1c2ncccc2c2nnc3cc(Cl)c(Cl)cc3n12 | 88.6% | 104% | 100% | 82.7% | 100% | 107% | 108% | 113% |
| Cc1c(C(N)=O)sc2c1c(=O)n(Cc1ccccc1)c1nnc(S(C)(=O)=O)n21 | 97.1% | 96.2% | 107% | 78.8% | 91.3% | 102% | 108% | 93.8% |
| CCCCCCCCCCC1OC(C)CC(C)O1 (centres undefined) | 100% | 102% | 102% | 99.8% | 106% | 98.7% | 93.4% | 105% |
| COc1ccc(C2CC(=O)c3c(O)cc(OC4OC(COC5OC(C)C(O)C(O)C5O)C(O)C(O)C4O)cc3O2)cc1O (centres undefined) | 105% | 105% | 81.7% | 10.3% | 110% | 98.3% | 100% | 112% |
| COC(=O)C(Cc1cnc[nH]1)N1CC(=O)N2[C@@H](c3ccccc3)SC[C@H]2C1=O (some centres undefined) | 100% | 143% | 112% | 114% | 109% | 96.4% | 107% | 124% |
| CN(CCC#N)c1ccc(/C=C(\C#N)c2cccc(C(F)(F)F)c2)cc1 | 66.2% | 65.7% | 86.5% | 81.7% | 74% | 36.3% | 74.9% | 49.5% |
| CC[N+](C)(C)N | 114% | 89.9% | 93.2% | 111% | 108% | 105% | 100% | 112% |
| [N-]=[N+]=Nc1ncc(-c2ccc(C(F)(F)F)cc2)c(NC2CCCCCC2)n1 | 38% [100 µM] | 60.3% [100 µM] | 47.6% [100 µM] | 69.9% [100 µM] | 18.4% [100 µM] | 23.6% [100 µM] | 38.1% [100 µM] | 36.3% [100 µM] |
| CCCC[N+](C)(N)CCCC | 112% | 105% | 103% | 97.6% | 102% | 103% | 97.1% | 122% |
